# Targets with a hit are over-represented here; the source holds about 7,900 in all. About 0.6% of all pairs of compound and target were hits. Values without a mark were called inactive.
# How the values were obtained:
# Assay in all cases: log2 fold change, soluble protein after heating vs DMSO (PISA); higher = thermal stabilisation; K562 cells, 10 uM, 30 min; active = over 0.2 and 3.5 SD of the protein, either way, in both replicates (recomputed)
# erlotinib = compound: C#Cc1cccc(Nc2ncnc3cc(OCCOC)c(OCCOC)cc23)c1 [erlotinib]
# In short: (§1)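 Values are thermal stability changes relative to control samples and are taken from duplicates. They are stated as log2 fold changes. Before quantification by TMTpro 16plex LC-MS/MS with equalised channel sums, K562 cells at 2×10^6 cells/mL were treated with 10 μM compound for 30 min, heated in aliquots for 3 min across 48°C-58°C, pooled, extracted in PBS with 0.5% NP-40 at 4°C, and centrifuged at 21,000xg for 90 min to give the soluble supernatant.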
# [1] = compound: C/C(=N\NC(=O)C1=CC(=CC=C1)S(=O)(=O)N2CCOCC2)/C3=C(C=CC(=C3)Cl)O
# In short: as §1
# [2] = compound: C1=CC(=C(C=C1Cl)C2=NC3=NC=CN=C3C(=N2)NC4=CC=NC=C4)F
# In short: as §1
# [3] = compound: C1=CC(=CC=C1C2=NC3=C(N2)C=C(C=C3)C(=O)N)OC4=CC=C(C=C4)Cl
# In short: as §1
# [4] = compound: C1=CC2=C(C=CC(=C2)/C=C\3/C(=O)NC(=NCC4=CC=CS4)S3)N=C1
# In short: as §1
# [5] = compound: C1=CC2=NC=CN=C2C=C1/C=C/3\C(=O)NC(=O)S3
# In short: as §1
# [6] = compound: C1=CC=C(C=C1)C2=NC(=C(N2)C3=CC=NC=C3)C4=CC(=C(C=C4)Cl)O
# In short: as §1
# [7] = compound: C1=CC=C2C(=C1)C3=NNC4=CC=CC(=C43)C2=O
# In short: as §1
# [8] = compound: C1CCN(C1)C(=O)NC2=CC=CC(=C2)NC3=NC=C(C(=N3)NCCC4=CN=CN4)Br
# In short: as §1
# [9] = compound: C1CN(CCC1(CC2=CC=C(C=C2)Cl)N)C3=NC=NC4=C3C=CN4
# In short: as §1
# UniProt Q9UK23, sequence (Q9UK23 whole entry, looked up): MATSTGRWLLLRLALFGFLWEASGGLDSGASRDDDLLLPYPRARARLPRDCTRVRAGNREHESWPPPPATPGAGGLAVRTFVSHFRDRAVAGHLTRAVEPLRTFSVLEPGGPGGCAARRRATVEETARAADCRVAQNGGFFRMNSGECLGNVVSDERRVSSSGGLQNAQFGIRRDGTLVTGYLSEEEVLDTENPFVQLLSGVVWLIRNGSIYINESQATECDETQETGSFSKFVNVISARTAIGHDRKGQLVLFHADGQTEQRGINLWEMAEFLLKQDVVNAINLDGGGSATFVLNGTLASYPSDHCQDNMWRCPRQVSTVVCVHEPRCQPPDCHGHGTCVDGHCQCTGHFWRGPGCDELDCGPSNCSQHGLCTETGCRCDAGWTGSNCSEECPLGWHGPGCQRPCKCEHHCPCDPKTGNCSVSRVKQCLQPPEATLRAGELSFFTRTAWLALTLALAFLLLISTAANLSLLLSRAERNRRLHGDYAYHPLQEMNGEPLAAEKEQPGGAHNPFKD
# UniProt Q12968, sequence (Q12968 whole entry, looked up): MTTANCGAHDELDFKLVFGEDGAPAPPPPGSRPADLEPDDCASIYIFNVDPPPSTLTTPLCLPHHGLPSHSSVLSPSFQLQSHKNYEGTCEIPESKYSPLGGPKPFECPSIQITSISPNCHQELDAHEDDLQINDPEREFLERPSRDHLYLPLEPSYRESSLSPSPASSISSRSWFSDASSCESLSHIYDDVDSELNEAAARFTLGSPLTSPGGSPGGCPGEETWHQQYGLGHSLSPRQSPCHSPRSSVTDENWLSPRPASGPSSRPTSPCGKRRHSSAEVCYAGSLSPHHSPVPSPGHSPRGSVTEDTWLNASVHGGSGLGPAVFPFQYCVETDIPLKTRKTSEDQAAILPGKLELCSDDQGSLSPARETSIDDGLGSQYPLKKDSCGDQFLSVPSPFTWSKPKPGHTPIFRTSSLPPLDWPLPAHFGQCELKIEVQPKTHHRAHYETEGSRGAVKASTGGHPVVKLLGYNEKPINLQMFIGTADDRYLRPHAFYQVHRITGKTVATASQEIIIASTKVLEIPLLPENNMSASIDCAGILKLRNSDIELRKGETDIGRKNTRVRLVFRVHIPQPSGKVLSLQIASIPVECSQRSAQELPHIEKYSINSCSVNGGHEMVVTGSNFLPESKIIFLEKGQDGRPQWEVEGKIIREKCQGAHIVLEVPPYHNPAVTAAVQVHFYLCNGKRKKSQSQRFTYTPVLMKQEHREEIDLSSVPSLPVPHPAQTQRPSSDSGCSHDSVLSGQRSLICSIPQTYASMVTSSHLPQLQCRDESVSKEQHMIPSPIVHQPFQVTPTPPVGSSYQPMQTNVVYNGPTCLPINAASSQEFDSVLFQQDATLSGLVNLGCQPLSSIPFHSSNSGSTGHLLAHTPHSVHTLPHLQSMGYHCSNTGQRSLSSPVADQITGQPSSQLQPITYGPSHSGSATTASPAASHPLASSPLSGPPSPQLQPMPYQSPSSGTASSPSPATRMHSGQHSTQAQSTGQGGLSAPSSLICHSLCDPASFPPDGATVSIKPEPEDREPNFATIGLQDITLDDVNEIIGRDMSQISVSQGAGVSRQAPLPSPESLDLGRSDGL
# UniProt Q9UI09, sequence (Q9UI09 whole entry, looked up): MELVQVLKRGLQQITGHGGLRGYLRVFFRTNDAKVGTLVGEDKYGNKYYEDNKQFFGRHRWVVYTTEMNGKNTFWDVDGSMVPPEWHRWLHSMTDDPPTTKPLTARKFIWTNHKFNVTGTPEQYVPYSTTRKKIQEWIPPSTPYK
# UniProt O75323, sequence (O75323 whole entry, looked up): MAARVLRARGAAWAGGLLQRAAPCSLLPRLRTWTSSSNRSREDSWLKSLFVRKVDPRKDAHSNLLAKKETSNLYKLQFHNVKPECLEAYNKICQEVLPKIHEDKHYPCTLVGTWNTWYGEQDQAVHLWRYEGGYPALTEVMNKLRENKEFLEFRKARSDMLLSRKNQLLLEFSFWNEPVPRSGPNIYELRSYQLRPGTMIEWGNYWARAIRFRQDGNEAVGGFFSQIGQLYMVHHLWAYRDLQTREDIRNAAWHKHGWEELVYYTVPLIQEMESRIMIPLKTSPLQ
# UniProt Q8IXH7, sequence (Q8IXH7 whole entry, looked up): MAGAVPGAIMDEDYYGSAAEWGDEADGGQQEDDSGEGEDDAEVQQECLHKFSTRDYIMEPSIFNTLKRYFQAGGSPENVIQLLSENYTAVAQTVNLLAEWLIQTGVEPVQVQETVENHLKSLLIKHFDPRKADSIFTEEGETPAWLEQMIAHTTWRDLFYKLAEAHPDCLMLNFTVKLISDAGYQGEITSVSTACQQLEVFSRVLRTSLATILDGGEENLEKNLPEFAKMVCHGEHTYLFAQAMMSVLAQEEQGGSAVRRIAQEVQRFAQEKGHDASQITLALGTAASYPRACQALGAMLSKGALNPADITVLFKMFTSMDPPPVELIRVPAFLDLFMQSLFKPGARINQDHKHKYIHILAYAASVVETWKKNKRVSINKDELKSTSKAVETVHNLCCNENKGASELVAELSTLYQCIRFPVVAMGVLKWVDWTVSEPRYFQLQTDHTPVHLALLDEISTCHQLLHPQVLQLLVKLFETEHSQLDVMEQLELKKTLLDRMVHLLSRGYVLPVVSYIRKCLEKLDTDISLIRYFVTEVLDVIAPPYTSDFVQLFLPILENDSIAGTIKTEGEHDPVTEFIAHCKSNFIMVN
# UniProt Q9H4L5, sequence (Q9H4L5 whole entry, looked up): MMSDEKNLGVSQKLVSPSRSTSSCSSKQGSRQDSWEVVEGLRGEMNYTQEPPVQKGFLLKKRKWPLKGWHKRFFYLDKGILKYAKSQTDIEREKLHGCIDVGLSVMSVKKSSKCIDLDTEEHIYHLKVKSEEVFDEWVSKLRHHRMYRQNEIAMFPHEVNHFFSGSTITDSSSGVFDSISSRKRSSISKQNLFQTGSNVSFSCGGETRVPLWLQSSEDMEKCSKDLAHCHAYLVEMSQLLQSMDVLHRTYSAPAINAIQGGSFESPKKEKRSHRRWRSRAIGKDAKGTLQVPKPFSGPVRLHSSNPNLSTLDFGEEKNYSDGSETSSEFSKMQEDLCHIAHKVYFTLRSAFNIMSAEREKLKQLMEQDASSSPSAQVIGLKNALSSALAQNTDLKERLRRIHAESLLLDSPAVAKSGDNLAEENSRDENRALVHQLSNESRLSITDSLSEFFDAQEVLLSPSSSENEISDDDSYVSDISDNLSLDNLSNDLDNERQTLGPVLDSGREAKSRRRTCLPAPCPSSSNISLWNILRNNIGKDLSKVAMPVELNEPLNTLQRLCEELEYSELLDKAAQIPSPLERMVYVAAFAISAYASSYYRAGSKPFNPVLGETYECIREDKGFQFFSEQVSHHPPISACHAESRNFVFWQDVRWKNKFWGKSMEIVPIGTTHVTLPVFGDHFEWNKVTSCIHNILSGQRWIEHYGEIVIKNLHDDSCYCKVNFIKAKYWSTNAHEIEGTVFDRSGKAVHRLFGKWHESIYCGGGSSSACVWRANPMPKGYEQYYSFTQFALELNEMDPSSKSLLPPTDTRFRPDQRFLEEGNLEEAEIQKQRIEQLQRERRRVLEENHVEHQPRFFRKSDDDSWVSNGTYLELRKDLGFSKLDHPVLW
# UniProt P68402, sequence (P68402 whole entry, looked up): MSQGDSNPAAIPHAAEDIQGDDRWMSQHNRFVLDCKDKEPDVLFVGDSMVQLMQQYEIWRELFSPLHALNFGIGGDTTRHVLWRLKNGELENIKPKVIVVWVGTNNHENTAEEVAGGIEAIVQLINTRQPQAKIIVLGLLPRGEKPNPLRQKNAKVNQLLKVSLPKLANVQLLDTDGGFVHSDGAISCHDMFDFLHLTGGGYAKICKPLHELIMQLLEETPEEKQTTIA
# UniProt P57740, sequence (P57740 whole entry, looked up): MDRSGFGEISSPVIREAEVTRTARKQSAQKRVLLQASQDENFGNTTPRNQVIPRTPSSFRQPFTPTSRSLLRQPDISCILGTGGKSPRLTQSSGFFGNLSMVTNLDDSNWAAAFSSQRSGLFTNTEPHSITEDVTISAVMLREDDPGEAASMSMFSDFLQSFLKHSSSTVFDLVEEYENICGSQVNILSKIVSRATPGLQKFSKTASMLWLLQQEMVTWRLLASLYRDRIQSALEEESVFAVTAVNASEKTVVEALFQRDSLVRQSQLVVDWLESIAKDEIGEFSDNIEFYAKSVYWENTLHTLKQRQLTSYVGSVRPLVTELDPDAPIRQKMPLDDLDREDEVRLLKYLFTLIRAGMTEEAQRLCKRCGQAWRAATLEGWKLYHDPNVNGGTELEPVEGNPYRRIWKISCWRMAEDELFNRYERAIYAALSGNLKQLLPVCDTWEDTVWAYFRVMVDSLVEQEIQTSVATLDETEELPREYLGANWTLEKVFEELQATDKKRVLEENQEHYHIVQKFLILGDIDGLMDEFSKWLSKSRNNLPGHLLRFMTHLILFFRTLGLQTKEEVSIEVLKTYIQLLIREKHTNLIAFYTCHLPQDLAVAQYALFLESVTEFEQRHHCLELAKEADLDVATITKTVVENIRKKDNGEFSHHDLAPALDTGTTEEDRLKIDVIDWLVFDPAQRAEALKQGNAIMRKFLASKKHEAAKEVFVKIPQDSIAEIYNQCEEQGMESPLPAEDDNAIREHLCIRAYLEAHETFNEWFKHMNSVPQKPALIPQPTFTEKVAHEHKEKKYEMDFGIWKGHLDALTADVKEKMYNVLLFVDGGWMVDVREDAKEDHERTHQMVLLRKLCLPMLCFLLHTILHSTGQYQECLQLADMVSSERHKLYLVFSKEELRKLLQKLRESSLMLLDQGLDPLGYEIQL
# UniProt Q15102, sequence (Q15102 whole entry, looked up): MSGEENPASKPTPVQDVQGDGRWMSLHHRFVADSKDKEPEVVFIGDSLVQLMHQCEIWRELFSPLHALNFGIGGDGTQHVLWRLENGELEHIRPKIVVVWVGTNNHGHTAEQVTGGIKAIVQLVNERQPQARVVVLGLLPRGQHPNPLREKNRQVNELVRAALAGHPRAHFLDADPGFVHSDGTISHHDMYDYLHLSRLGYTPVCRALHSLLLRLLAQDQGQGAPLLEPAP
# UniProt Q69YL0, sequence (Q69YL0 whole entry, looked up): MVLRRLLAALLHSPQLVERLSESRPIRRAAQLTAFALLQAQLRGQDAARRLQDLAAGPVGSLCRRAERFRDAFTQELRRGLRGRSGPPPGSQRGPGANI
Target,log2 fold change (erlotinib),log2 fold change [1],log2 fold change [2],log2 fold change [3],log2 fold change [4],log2 fold change [5],log2 fold change [6],log2 fold change [7],log2 fold change [8],log2 fold change [9]
NRF1 isoform 4 (UniProt Q16656),0.079,0.012,-0.161,-0.028,0.053,-0.001,-0.012,-0.116,-0.051,-0.003
MRFAP1 (UniProt Q9Y605),-0.007,-0.019,–,-0.013,-0.334,0.014,-0.045,0.141,-0.162,-0.106
OSTM1 (UniProt Q86WC4),0.034,0.111,0.077,0.107,-0.106,0.001,0.044,-0.047,-0.035,-0.002
PAFAH1B3 (UniProt Q15102),0.028,0.091,0.029,0.017,0.148,-0.038,0.085,0.061,-0.058,0.032
OSBPL3 (UniProt Q9H4L5),1.67 (active),0.15,-0.147,0.165,0.094,–,0.255,0.16,-0.021,-0.078
NIPSNAP2 (UniProt O75323),0.024,0.065,0.076,0.106,0.044,-0.079,0.071,0.041,0.01,0.007
NAA11 (UniProt Q9BSU3),-0.023,-0.012,-0.033,0.06,0.158,-0.207,-0.023,-0.032,-0.108,0.167
NME2P1 (UniProt O60361),0.147,0.012,0.147,0.03,0.04,0.137,-0.163,0.026,0.076,0.078
PAFAH1B2 (UniProt P68402),0.195,-0.088,0.134,-0.016,-0.036,-0.034,0.068,0.027,0.128,0.047
NELFCD (UniProt Q8IXH7),0.096,0.034,0.121,-0.154,0.056,0.031,–,0.06,–,–
MORC2 (UniProt Q9Y6X9),0.105,0.033,-0.027,0.051,0.148,-0.097,–,0.421,–,–
NOB1 (UniProt Q9ULX3),0.048,0.061,-0.106,0.017,-0.025,-0.08,0.081,0.053,0.045,-0.078
NA isoform 3 (UniProt Q4G0T1),0.019,0,–,0.01,0.11,-0.035,0.014,0.047,0.058,0.071
NCBP2AS2 (UniProt Q69YL0),0.033,0.104,–,0.054,0,0.106,-0.029,0.148,0.048,0.113
OTUD6B (UniProt Q8N6M0),0.053,0.117,-0.103,0.019,0.142,0.032,-0.001,0.051,-0.014,-0.055
NUP107 (UniProt P57740),-0.05,0.004,-0.128,0.063,0.04,0.065,-0.037,-0.192,-0.145,-0.005
MYH11 isoform 2 (UniProt P35749),0.046,-0.081,0.096,0.02,0.032,0.018,-0.026,0.036,-0.046,0.028
NEK3 (UniProt P51956),0.003,-0.011,0.096,0.06,-0.063,–,0.039,-0.05,-0.141,0.103
NDUFA12 (UniProt Q9UI09),-0.014,0.011,0.016,0.147,0.075,0.001,0.061,-0.007,0.028,-0.031
MKNK1 (UniProt Q9BUB5),0.305 (active),0.09,-0.05,0,0.011,0.081,-0.028,0.001,-0.051,-0.066
MPHOSPH10 (UniProt O00566),-0.079,-0.005,-0.412,-0.023,0.031,0.061,0.07,-0.004,0.024,-0.023
NAGPA (UniProt Q9UK23),0.046,0.023,0.046,0.056,0.033,-0.018,–,-0.025,-0.013,0.148
NFATC3 (UniProt Q12968),0.121,0.197,0.024,0,0.039,-0.013,-0.019,-0.101,-0.01,-0.027
MINK1 (UniProt Q8N4C8),-0.05,0.053,-0.071,0.036,-0.045,0.001,-0.064,-0.203,-0.003,-0.008
NNMT (UniProt P40261),0.037,0.062,0.123,0.021,0.074,0,–,0.028,0.045,0.043
ORC3 isoform 2 (UniProt Q9UBD5),0.134,-0.068,-0.024,-0.021,0.214,0.042,0.013,0.072,-0.013,0.07
MOV10 (UniProt Q9HCE1),-0.103,-0.062,-0.242,0.026,-0.002,0.049,-0.049,-0.054,0.04,-0.158
NOP58 (UniProt Q9Y2X3),-0.013,0.001,-0.332,-0.001,-0.043,0.034,-0.055,-0.126,-0.156,-0.143
NDUFB1 (UniProt O75438),-0.015,-0.016,0.209,0.053,-0.102,0.039,–,0.079,-0.05,-0.006

# From the supplement of paper PMC10849652
